Experimental data from PubChem BioAssay AID977624 (Broad Institute, 2014).
Out of some 1,800 compounds screened, fewer than 10 were called active. Roughly 44% stayed inconclusive and do not appear here.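 How the source made its calls: active means compound lowering the normal-ribosome reporter at least twice as much as the humanized-ribosome reporter, growth loss under a set limit; inconclusive means no clear call, values can overlap the other calls; inactive means the rest.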 Only a sample is shown.

Test: wild-type E. coli growth inhibition versus h34 humanized strain – h34 mutant RFP, wild-type GFP, cherry-pick, dose response (AID 977624)
Settings: fluorescence, 24 h; series mostly up to 50 µM

outcome, inactive:
O=C1CN(C(=O)c2ccc(Cl)c(S(=O)(=O)N3CCc4ccccc43)c2)c2ccccc2N1
COc1ccccc1C1CCN(C(=O)c2ccco2)CC1
Cc1ccccc1SCC(=O)OCC(=O)Nc1sccc1C(N)=O
COc1ccc(-c2csc3ncn(-c4ccc(C)cc4)c(=O)c23)cc1OC
O=C(COC(=O)C12CC3CC(CC(O)(C3)C1)C2)NCCc1ccc(Cl)cc1
CCCc1c(C(=O)Nc2ccc(OC)cc2)cnn1-c1ccccc1
C=CCn1c(SCC(=O)Nc2ccc3c(c2)OCCO3)nnc1-c1ccco1
C[C@@H]1CCCCO[C@H](CN(C)C(=O)CCCN(C)C)[C@@H](C)CN([C@@H](C)CO)C(=O)c2cc(NC(=O)Nc3cccc4ccccc34)ccc2O1
CCn1nc(Cc2cccc3ccccc23)c(C#N)c1N
O=S(=O)(NCC1CCCO1)c1ccc(-c2ccc(Cl)cc2)cc1 (stereo not drawn)
Cc1ccccc1COc1ccc(-c2nn[nH]n2)cc1
CCc1ccc2[nH]c(C(=O)Nc3ccc4c(c3)OCO4)cc2c1
COc1ccc(Cl)cc1NC(=O)C1Cc2ccccc2CN1S(C)(=O)=O (stereo not drawn)
CC(C)(C)c1ccc(-c2noc(CCC(=O)NCc3ccco3)n2)cc1
CN(Cc1nnc(-c2ccc(F)cc2)o1)c1ccccc1
Cc1ccc(Cn2cnc3ccccc32)cc1
O=C(CSc1ccc(-c2cccnc2)nn1)N1CCCc2ccccc21
O=C1c2ccccc2C(c2nnnn2C2CCCCC2)N1CCc1ccc(O)cc1 (stereo not drawn)
CCOC(=O)C1CCCN(Cc2c(Cl)cccc2Cl)C1 (stereo not drawn)
CCOc1ccc2nc(SCC(=O)Nc3nonc3C)[nH]c2c1
CCCCCc1nnc(NC(=O)C2COc3ccccc3O2)s1 (stereo not drawn)
O=C(Cc1cccc(NC(=O)C2CCCN(C(=O)CCc3ccccc3)C2)c1)Nc1cccc(C(=O)N2CCCCC2)c1 (stereo not drawn)
CCN(CC)CCn1c(SCC(=O)Nc2cccc(OC)c2)nc2c(sc3ccccc32)c1=O
COc1ccccc1CCNC(=O)c1cccc(NC(=O)CC2SC(N3CCCCC3)=NC2=O)c1 (stereo not drawn)
Cc1cc(C(=O)COC(=O)CNC(=O)c2ccccc2)c(C)n1CC1CCCO1 (stereo not drawn)
COc1ccc(NC(=O)c2cccc(Oc3ccc([N+](=O)[O-])cc3Cl)c2)cc1
Cc1ccc(S(=O)(=O)Nc2ccc3c(c2)C(=O)N([C@@H](C)CO)C[C@@H](C)[C@H](CN(C)C(=O)c2ccccc2)OCCCC[C@@H](C)O3)cc1
CCOc1ccc(CN(C)C(=O)c2ccc(NS(=O)(=O)c3ccc4[nH]c(=O)[nH]c4c3)cc2)cc1
